Measured values published in PubChem BioAssay (NCATS).
Inconclusive results are not listed. Calls of active or inactive are those of the source. The call rests on the fitted dose curve; in most records, active means well fitted inhibition curve with a large enough effect; inconclusive means small, poorly fitted or top-dose-only effect; inactive means no such curve, though single readings can be large or run the other way.

What follows are compounds tested against Tumor susceptibility gene 101 protein (Homo sapiens) (UniProt Q99816) (assay: qHTS Assay for Iinhibitors of HIV-1 Budding by Blocking the Interaction of PTAP/TSG101: Hit Validation (AID 651600; further: nearly all actives have a fitted effect of over 70% in size)). Settings: PTAP peptide/TSG101 UEV interaction, biochemical assay; series mostly up to 57.5 µM; activity change, negative = inhibition: at the top concentration.
Outline: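 Tsg101 binding domain 10 uM + FITC-PTAP peptide 50 nM (final), 10 mM HEPES pH 7.5/0.15 M NaCl/0.01% Tween 20/3 mM EDTA/0.1 mM TCEP; 20 min RT; FP read, FITC filters.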
On the % scale 0 is the no-effect control and ±100 the full control effect; potency means the concentration at half of the fitted maximal effect.

Sequence of Tumor susceptibility gene 101 protein (Homo sapiens) (Q99816 whole entry, looked up, the tested form may be a part): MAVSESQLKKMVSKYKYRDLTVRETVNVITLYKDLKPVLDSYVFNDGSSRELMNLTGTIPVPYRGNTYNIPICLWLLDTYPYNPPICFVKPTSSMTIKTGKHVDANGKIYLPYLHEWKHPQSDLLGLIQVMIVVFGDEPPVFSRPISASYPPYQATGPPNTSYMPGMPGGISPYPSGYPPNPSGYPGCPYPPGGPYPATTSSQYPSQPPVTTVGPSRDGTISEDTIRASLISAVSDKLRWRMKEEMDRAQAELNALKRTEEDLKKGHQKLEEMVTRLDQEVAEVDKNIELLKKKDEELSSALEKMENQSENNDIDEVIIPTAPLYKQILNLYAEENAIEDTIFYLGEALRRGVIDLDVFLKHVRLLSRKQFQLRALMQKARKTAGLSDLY

SMILES	activity change, negative = inhibition	Potency
Cc1c(C(=O)Nc2cccc(C(F)(F)F)c2)sc2nc3n(c(=O)c12)CCCC3	6.36% (inactive)	–
CC(=O)n1c(C=Nc2ccc(Cl)cc2)c(O)c2ccccc21	–	16.3 µM (active)
CCc1cc(C(=O)OC)c(NC(=O)CC2Nc3cc(C)c(C)cc3NC2=O)s1 (stereo not given)	5.17% (inactive)	–
Cc1cc[n+](-c2[nH]c(=O)sc2/C=N/NC([S-])=Nc2ccccc2)cc1	–	18.3 µM (active)
COc1cc(/C=c2\sc3nc(=O)c(-c4ccccc4)nn3c2=O)ccc1OCCC(C)C	0.977% (inactive)	–
Nc1c(C(=O)O)sc2nc(-c3ccccc3)cc(-c3ccc(Cl)cc3)c12	4.22% (inactive)	–
Cc1c(C(=O)NCc2ccccc2)sc2nc3n(c(=O)c12)CCCCC3	-1.87% (inactive)	–
Cc1oc2cc(O)ccc2c(=O)c1-c1nncn1-c1ccccc1	–	20.6 µM (active)
Clc1ccc(-c2nnc3sc(-c4ccc(Br)o4)nn23)cc1	–	4.61 µM (active)
O=[N+]([O-])c1ccc(-c2ccc(/C=N/Nc3nc(N4CCCC4)nc(N4CCCC4)n3)o2)cc1	7.22% (inactive)	–
O=C(NCc1ccco1)c1cccc2c1C(=O)c1ccc(N3CCC(Cc4ccccc4)CC3)cc1S2(=O)=O	-18.3% (inactive)	–
Cn1c(=O)c(Nc2ccc(Cl)cc2)c2c3c(cccc31)C(=O)c1ccccc1-2	–	10.3 µM (active)
Cn1nc([N+](=O)[O-])c(C(C#N)c2nc3ccccc3n2C)c(Cl)c1=O (stereo not given)	-4.38% (inactive)	–
COc1ccc(-n2nc(C(=O)Nc3ccc(OC)c(OC)c3)c3c4ccccc4n(C)c3c2=O)cc1	7.24% (inactive)	–
CC(=O)Nc1ccc(N=Cc2c(O)ccc3ccccc23)cc1	–	29.1 µM (active)
CCN(CC)CCCNc1ccc2ncn3c4ccc(O)cc4c(=O)c1c23	–	4.61 µM (active)
C(=N\NC1=Nc2cccc3cccc1c23)/c1ccccc1	-7.26% (inactive)	–
Cc1ccc(C2C=C(c3ccccc3)Nc3nc(NS(C)(=O)=O)nn32)cc1 (stereo not given)	2.68% (inactive)	–
CC(=O)c1ccc(N2C(=O)C3C(C2=O)C(C(=O)c2ccc(Cl)cc2)N2CCCC32)cc1 (stereo not given)	-21.7% (inactive)	–
CCN(CC)C(=O)CSc1nnc2nnc3cc(OC)ccc3n12	–	29.1 µM (active)

SMILES	activity change, negative = inhibition	Potency
CCN(CC)c1ccc2cc(NC(=O)CCC(=O)O)c(=O)oc2c1	–	18.3 µM (active)
O=C(C1=C(O)C(=O)N(c2nccs2)C1c1ccccc1)c1cc2ccccc2o1 (stereo not given)	–	5.17 µM (active)
Cc1cccc2cc(/C=C3\N=C(c4ccccc4)OC3=O)c(N3CCOCC3)nc12	-1.31% (inactive)	–
C/C(N)=C(/C#N)C(=O)CSc1ncnc2ccccc12	7.4% (inactive)	–
Cc1ccccc1N1C(=O)c2cccc3c(N(C)CCO)ccc(c23)C1=O	–	13 µM (active)
S=C(Nc1ccc(N2CCOCC2)cc1)Nc1ccc2nc(-c3ccco3)c(-c3ccco3)nc2c1	–	32.6 µM (active)
Brc1ccc(C2=CC(c3ccco3)n3ncnc3N2)cc1 (stereo not given)	-0.541% (inactive)	–
COc1cc(-c2cc(-c3ccc(N)cc3)[nH]c(=O)c2C#N)cc(OC)c1OC	4.77% (inactive)	–
O=C(NCc1cccc(F)c1)c1cccc2c1C(=O)c1ccc(N3CCCC3)cc1S2(=O)=O	-8.13% (inactive)	–
S=C(NCc1ccccc1)Nc1cccc(Cl)c1	-1.4% (inactive)	–
COc1ccc(CCn2c(=N)c(S(=O)(=O)c3ccc(Cl)cc3)cc3c(=O)n4ccccc4nc32)cc1	–	6.51 µM (active)
CC1CCCN(Cc2c(O)ccc3c2O/C(=C\c2ccco2)C3=O)C1 (stereo not given)	–	14.6 µM (active)
O=c1[nH]nc(-c2ccc(F)cc2)cc1Cc1ccc(F)cc1	4.58% (inactive)	–
O=C(OCCN1C(=O)c2cccc3c(N4CCOCC4)ccc(c23)C1=O)c1ccc(Cl)cc1	–	18.3 µM (active)
O=[N+]([O-])c1cc(Cl)cc(/C=N/NC(=S)Nc2ccc(S(=O)(=O)N3CCOCC3)cc2)c1O	-9.43% (inactive)	–
CC1(C)CC(=O)C2=C(C1)OC(N)=C(C#N)[C@@H]2c1ccccc1[N+](=O)[O-]	-10.1% (inactive)	–
CCOC(=O)N1CCN(c2nc3ccccc3nc2C(C#N)S(=O)(=O)c2ccc(C)cc2)CC1 (stereo not given)	-8.86% (inactive)	–
Cc1ccc(/C=C/C(=O)Nc2ccc(S(=O)(=O)Nc3onc(C)c3C)cc2)cc1	4.41% (inactive)	–
CC(=O)c1cccc(-n2nnnc2SCC(=O)Nc2cc(C)on2)c1	11.4% (inactive)	–
Cc1cccc(N=Nc2c(O)[nH]c3ccc(F)cc23)c1	-2.45% (inactive)	–
